The text below walks through data of PubChem BioAssay (NCATS).

Structures are written as SMILES. Values joined by “and” are separate entries in the source; they are usually repeats but may differ in a detail not shown here. Identical values can stand only once. Inconclusive results are not listed. Active and inactive are the calls of the source. Unless noted, the call rests on the fitted dose curve; in most records, active means well fitted curve in the direction sought with a large enough effect; inconclusive means small, poorly fitted or top-dose-only effect, or another doubt; inactive means no such curve, though single readings can be large; an effect the other way counts as inactive or inconclusive.

A short description of test [1]: qHTS Assay for Lipid Storage Modulators (AID 1519; calls by dose curve; on activity change, negative = inhibition: on the % scale 0 is the no-effect control and ±100 the full control effect). As to conditions: Drosophila S3 cells, BODIPY lipid droplet/cell ratio, laser cytometry, cells loaded with oleic acid. The method in brief:
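Cells seeded at 5,000 per well were treated with compounds over a concentration series and loaded with oleic acid (400 uM, as added). Lipid droplet fluorescence (488 nm excitation, 500-530 nm channel) was read by laser-scanning cytometry and normalized to 20 uM Triacsin C.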

Test [2] is described as follows: Validation of Assay for Modulators of Lamin A Splicing (AID 1459; active means well fitted curve in the direction sought with a large enough effect in the signal ratio; the % refers to the signal ratio;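 further: cells exposed to compound for two days before reading; 0% is about no effect; ratio rise marks activators and ratio drop marks inhibitors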). The settings on record: Lamin A splicing dual RFP/GFP fluorescence reporter; series mostly up to 9.22 µM. Put shortly: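 HeLa S3 lamin A-EGFP/DsRed2 stable clone, 600 cells/well, Opti-MEM 2% FBS; compounds by pin tool; 48 hrs, 37 °C/5% CO2; Acumen 488 nm scan, objects 10-100 um; GFP/RFP intensity ratio.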

The target of test [3] is DNA repair nuclease/redox regulator APEX1 (Homo sapiens) (UniProt P27695). The test can be described thus: qHTS Validation Assay for Inhibitors of the Human Apurinic/apyrimidinic Endonuclease 1 (APE1) (AID 1705; further: potency means the concentration at half of the fitted maximal effect;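 on activity change, negative = inhibition: TAMRA fluorescence gain over two minutes as APE1 cuts a quenched THF abasic duplex; on the % scale 0 is the no-effect control and ±100 the full control effect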). The settings on record: purified APE1 endonuclease activity, fluorescence, titration; series mostly up to 57.1 µM. Put shortly: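 qHTS, 1536-well. APE1 + cpd 15 min RT → 50 nM TAMRA/BHQ-2 THF-abasic dsDNA substrate → kinetic fluorescence, 3 reads/60 s; delta(read3−read1) = reaction progress. No-enzyme buffer = negative control.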
Sequence of DNA repair nuclease/redox regulator APEX1 (Homo sapiens) (P27695 whole entry, looked up): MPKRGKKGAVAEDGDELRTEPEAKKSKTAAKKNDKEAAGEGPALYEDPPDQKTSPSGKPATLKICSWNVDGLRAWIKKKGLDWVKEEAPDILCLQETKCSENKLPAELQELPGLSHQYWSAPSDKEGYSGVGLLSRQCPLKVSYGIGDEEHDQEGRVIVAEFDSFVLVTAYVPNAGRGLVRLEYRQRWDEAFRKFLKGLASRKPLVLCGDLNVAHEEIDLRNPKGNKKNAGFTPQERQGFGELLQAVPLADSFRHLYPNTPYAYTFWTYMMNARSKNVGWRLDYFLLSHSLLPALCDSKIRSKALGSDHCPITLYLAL
(In general: In qHTS, concentration-response curves come from the screen itself.)

In test [4] the target is Endonuclease 4 (Escherichia coli (strain K12)) (UniProt P0A6C1). Description: Counterscreen for APE1 Inhibitors: qHTS Validation Assay for Inhibitors of Endonuclease IV (AID 1708). Further: on the % scale 0 is the no-effect control and ±100 the full control effect. The settings on record: E. coli endonuclease IV, DNA cleavage fluorescence; series mostly up to 57.1 µM. Put shortly: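 Measured as reaction progress, the fluorescence gain between first and third kinetic reads after adding 50 nM TAMRA/BHQ-2 THF duplex to 2 nM enzyme preincubated 15 min with compound; 2 mM MgCl2, pH 7.5.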

The target of test [5] is Alpha-galactosidase A (Homo sapiens) (UniProt P06280). The test can be described thus: Counterscreen for Glucocerebrosidase Inhibitors: qHTS Assay for Human alpha-Galactosidase at pH 4.5 (AID 992). Further: 0% is about no effect. As to conditions: purified enzyme, fluorogenic substrate; series mostly up to 76.9 µM. The method in brief: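 Fluorogenic 1536-well qHTS at pH 4.5 (citrate, Tween-20): 2 nM enzyme, 80 uM 4-MU-alpha-galactoside, 20 min room temperature, NaOH/glycine stop. Titration 0.7 nM to 77 uM, data normalized to no-enzyme and full-activity controls, Hill-fitted AC50.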
Sequence of Alpha-galactosidase A (Homo sapiens) (P06280 whole entry, looked up): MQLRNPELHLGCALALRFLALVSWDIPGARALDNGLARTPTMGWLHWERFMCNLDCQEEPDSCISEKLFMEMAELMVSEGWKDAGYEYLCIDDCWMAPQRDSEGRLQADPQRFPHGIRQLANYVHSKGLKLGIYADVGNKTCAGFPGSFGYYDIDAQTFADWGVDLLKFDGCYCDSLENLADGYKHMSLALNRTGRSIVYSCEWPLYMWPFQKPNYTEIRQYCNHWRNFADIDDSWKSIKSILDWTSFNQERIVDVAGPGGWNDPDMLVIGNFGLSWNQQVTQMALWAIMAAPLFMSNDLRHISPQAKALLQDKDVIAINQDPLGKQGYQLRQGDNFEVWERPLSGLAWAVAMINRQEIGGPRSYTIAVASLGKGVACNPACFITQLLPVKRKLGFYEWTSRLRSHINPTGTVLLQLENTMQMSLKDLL
Background: Counterscreens check selectivity or assay interference.

For test [6], the target named is alpha-glucosidase (Oryza sativa, rice) (UniProt Q653V4). Description: Counterscreen for Glucocerebrosidase Inhibitors: qHTS Assay for Rice alpha-Glucosidase at pH 5.0 (AID 997).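 Further: 0% = full activity with enzyme and -100% = basal without enzyme.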 The settings on record: rice alpha-glucosidase enzyme activity; series mostly up to 76.9 µM. The method in brief:
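Endpoint fluorogenic assay at pH 5.0: compounds (0.7 nM to 77 uM) titrated against 4 nM rice enzyme and 400 uM 4-MU-alpha-glucoside for 20 min at room temperature; NaOH/glycine stop, read ex 365/em 440 nm, Hill-fitted AC50.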

The nature of test [7]: Cell Viability - LYMP2-022 (AID 987). Further: potency means the concentration at half of the fitted maximal effect; nearly all actives have a fitted effect of over 55% in size. The settings on record: LYMP2-022 lymphoblastoid cell viability; series mostly up to 92.2 µM. The method in brief: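 Luminescent ATP read-out (CellTiter-Glo, 30 min, RT) after 24 hr, 37 C compound exposure of 2500 human lymphoblastoid cells/well in complete medium. Cytotoxicity taken as concentration-dependent ATP loss; AC50 from standard Hill equation.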

Test [8] in a line: Cell Viability - LYMP1-002 - Assay at 24 hr (AID 993). Further: on the % scale 0 is the no-effect control and ±100 the full control effect. The settings on record: LYMP1-002 lymphoblastoid cells viability; series mostly up to 92.2 µM. Put shortly: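 CellTiter-Glo luminescence (intracellular ATP) after 24 h compound exposure, 37 C, in LYMP1-002 human lymphoblastoid cells; decreased ATP taken as cytotoxicity. AC50 from standard Hill fit of concentration-response curves.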

Where [9] appears, read: measured here: cell count channel max response.
[10] abbreviates: measured here: lipid channel max response.

In the case of `CCN(CCCCOC(=O)c1ccc(OC)c(OC)c1)C(C)Cc1ccc(OC)cc1` (stereo not given), the activity change, negative = inhibition in test [1] (at 57.5 µM (top of the series)) is 3.28% (inactive). Also, the max response was determined as 17.5% in test [1] (setting [9]) and 26.2% in test [1] (setting [10]).
In the case of `C[C@H](O)C(=O)Nc1c(I)c(C(=O)NC(CO)CO)c(I)c(C(=O)NC(CO)CO)c1I`, the activity change, negative = inhibition in test [1] (at 25.7 µM (top of the series)) is -3.5% (inactive). Moreover, the max response in test [1] (setting [9]) is -8.47%; in test [1] (setting [10]), -9.62%.
The matching figures for `C[C@@H](CN(C)C)CN1c2ccccc2Sc2ccccc21`: -1.55% (inactive), -4.09% and -6.89%.
As to `CN1C2CCC1CC(OC(=O)c1c[nH]c3ccccc13)C2` (stereo not given), the call in test [2] and in test [4] was inactive. Also, the activity change, negative = inhibition in test [1] (at 57.5 µM (top of the series)) was 1.19% (inactive). For the same molecule, the max response in test [1] (setting [9]) was found to be 10.2%; in test [1] (setting [10]), 11.1%. The Potency in test [3] was 39.8 µM (active).
For the molecule `CC(C)(Oc1ccc(Cl)cc1)C(=O)O`, the activity change, negative = inhibition in test [1] (at 25.7 µM (top of the series)) is -1.74% (inactive). Moreover, the max response in test [1] (setting [9]) was 1.11%; in test [1] (setting [10]), -1.85%.
Take `CC(CCc1ccccc1)NCC(O)c1ccc(O)c(C(N)=O)c1` (stereo not given): the outcome in test [2] and in test [4] was inactive. Also, the activity change, negative = inhibition in test [1] (at 57.5 µM (top of the series)) was 1.59% (inactive) and 2.63% (inactive). Besides, the max response in test [1] (setting [9]) is 0.538% and 18.3%; in test [1] (setting [10]) it was 3.22% and 11.8%. For the same molecule, in test [3], the Potency result is “inactive”.
Regarding `Cc1cccc(C)c1NC(=O)CN1CCN(CCCC(c2ccc(F)cc2)c2ccc(F)cc2)CC1`, in test [1] (at 25.7 µM (top of the series)), the activity change, negative = inhibition is -4.87% (inactive). Besides, the max response in test [1] (setting [9]) was -22.3%; in test [1] (setting [10]), -28.7%.
The matching figures for `NCCCC[C@H](N[C@@H](CCc1ccccc1)C(=O)O)C(=O)N1CCC[C@H]1C(=O)O`: 0.781% (inactive), 1.7% and 0.636%.
`CCC(NC(C)C)C(O)c1ccc(O)c(O)c1` (stereo not given): the molecule was classed as inactive in test [2] and in test [4]. In addition, in test [1] (at 57.5 µM (top of the series)), the activity change, negative = inhibition is 1.71% (inactive). Besides, the max response in test [1] (setting [9]) is 7.27%; in test [1] (setting [10]) it was 6.31%. Moreover, the Potency result in test [3] is “inactive”.
For `CCCn1c(=O)[nH]c(=O)c2[nH]cnc21`, the molecule was called inactive in test [5], in test [6], in test [2] and in test [4]. Also, the activity change, negative = inhibition in test [1] (at 57.5 µM (top of the series)) was -0.904% (inactive). Moreover, the results for the max response in test [1] (setting [9]) and in test [1] (setting [10]) were 29.5% and 25.8%, respectively. Moreover, in test [3], the Potency result was “inactive”.
As for `C1CCc2nnnn2CC1`, the molecule was called inactive in test [5], in test [6], in test [2] and in test [4]. Further, the activity change, negative = inhibition is 0.501% (inactive) in test [1] (at 25.7 µM (top of the series)) and 0.8% (inactive) in test [1] (at 57.5 µM (top of the series)). For the same molecule, the max response in test [1] (setting [9]) was 12.5% and 9.15%; in test [1] (setting [10]) it was 18% and 12.4%. Moreover, in test [3], the Potency result is “inactive”.
As to `CO/N=C1\CN(c2nc3c(cc2F)c(=O)c(C(=O)O)cn3C2CC2)CC1CN` (stereo not given), the activity change, negative = inhibition in test [1] (at 57.5 µM (top of the series)) is 8.95% (inactive). The max response in test [1] (setting [9]) came out at 11%; in test [1] (setting [10]) it was 24%.
As to `N[C@@H](Cc1cnc[nH]1)C(=O)O`, the molecule was classed as inactive in test [5], in test [6], in test [2] and in test [4]. The activity change, negative = inhibition in test [1] (at 57.5 µM (top of the series)) is 2.39% (inactive). Also, the max response was -24.8% in test [1] (setting [9]) and -24.4% in test [1] (setting [10]). The Potency entry in test [3] was “inactive”.
`C/C=C(/C(=C/C)c1ccc(O)cc1)c1ccc(O)cc1`: the activity change, negative = inhibition in test [1] (at 57.5 µM (top of the series)) was 15.3% (inactive). Further, the results for the max response in test [1] (setting [9]) and in test [1] (setting [10]) were 6.35% and 27.9%, respectively.
The matching figures for `CCCCCCCCCCCCCCCCOP(=O)([O-])OCC[N+](C)(C)C`: 6.36% (inactive), 14.5% and 23.7%.
On to `Nc1cc(Cl)c(NC2=NCCN2)c(Cl)c1`, for which the outcome in test [5], in test [6] and in test [2] was inactive. Besides, the Potency entry in test [3] is “inactive”.
With `CC(=O)Nc1c(I)cc(I)c(C(=O)O)c1I`, the activity change, negative = inhibition in test [1] (at 57.5 µM (top of the series)) was 5.69% (inactive). Besides, the max response in test [1] (setting [9]) is 5.35%; in test [1] (setting [10]), 12.7%.
Turning to `Cc1c(C(N)=O)cc([N+](=O)[O-])cc1[N+](=O)[O-]`, the activity change, negative = inhibition in test [1] (at 57.5 µM (top of the series)) was 9.82% (inactive). For the same molecule, the max response in test [1] (setting [9]) was found to be 12.8%; in test [1] (setting [10]) it was 29.3%.
Take `CC(C)(C(=O)c1cccnc1)c1cccnc1`: the activity change, negative = inhibition in test [1] (at 25.7 µM (top of the series)) was -6.04% (inactive). Also, the max response in test [1] (setting [9]) is -12.6%; in test [1] (setting [10]) it was -17.9%.
In the case of `CC(Cc1cccc(C(F)(F)F)c1)NCCOC(=O)c1ccccc1` (stereo not given), the activity change, negative = inhibition in test [1] (at 57.5 µM (top of the series)) was -1.3% (inactive). Further, the max response in test [1] (setting [9]) was -3.51%; in test [1] (setting [10]), -2.7%.
Take `C=C(CC)C(=O)c1ccc(OCC(=O)O)c(Cl)c1Cl`: the Potency in test [7] is 39.8 µM (active). The Potency entry in test [8] was “inactive”.
As for `CNCCC=C1c2ccccc2CCc2ccccc21`, the molecule was called inactive in test [4].
On the same count and under the same terms, in the case of `CC(C)NC[C@@H](O)COc1cccc2ccccc12` it was “inactive”.
